Screening results from PubChem.
Hits are enriched below; roughly 3.4% of the tested compounds scored in any of these assays.
14-3-3 Bad PPI: disrupts binding of bovine 14-3-3 zeta to phospho-Bad peptide | P63103 | TR-FRET 14-3-3zeta/Dy647-pBad peptide displacement, 1 h | actives 0.71% (n = 220,000) | AID 781 | inhibition, % at 21.7 µM;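 active = inhibition above about 70%, limit read from the data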;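 note: 0% = full 14-3-3 plus peptide FRET controls and 100% = background without 14-3-3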
Mcl1 Noxa PPI: Mcl-1/Noxa interaction inhibition; Q07820; TR-FRET Mcl-1/Noxa peptide binding, 2 h; inhibition, % at 21.7 µM; actives 1.5% (n = 220,000);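 active = compounds that cut the protein-peptide binding signal by more than 50% relative to plate controls in a single-dose test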;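 note: His-tagged Mcl-1 with rhodamine Noxa BH3 peptide and terbium anti-His antibody; 0% = Mcl-1 plus Noxa peptide wells and 100% = peptide-only wells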
Bim-Mcl-1: inhibitors of Bim-Mcl-1 interaction, human. inhibition, % at 10 µM. Bead-based flow cytometry, Bim peptide-Mcl-1 binding. actives 0.1% (n = 190,000). Q07820. AID 1009; in the data active = inhibition above about 40%;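 note: 0% = no compound tracer wells and 100% = peptide blocker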
NCF1 inh: inhibitors of human p47phox binding | actives 0.53% (n = 220,000) | inhibition, % at 24.7 µM | p47phox/p22phox peptide binding, fluorescence polarization, 2 h | AID 1274;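 note: 0% = p47phox with labelled peptide and 100% = labelled peptide alone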
Mcl1 Bid PPI: Mcl-1/Bid interaction inhibition. AID 1021. Q07820. actives 0.97% (n = 220,000). TR-FRET Mcl-1/Bid-Dy647 peptide binding, 1536-well. inhibition, % at 21.7 µM;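 active = compounds that cut the binding signal by more than half at the single screening dose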;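 note: His-tagged Mcl-1 with europium anti-His antibody binding Bid BH3 peptide; 0% = Mcl-1 plus peptide wells and 100% = peptide-only wells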
eIF4E-4G inh: inhibitors of eIF4E and eIF4G interaction in translation initiation; actives 0.37% (n = 220,000); inhibition, % at 21.7 µM; TR-FRET eIF4E-eIF4GI(517-606) binding, 2 h; P63073+Q04637;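 note: 0% = full FRET control wells and 100% = background wells lacking eIF4GI fragment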
Target sequence (P63073 whole entry, looked up, the tested form may be a part): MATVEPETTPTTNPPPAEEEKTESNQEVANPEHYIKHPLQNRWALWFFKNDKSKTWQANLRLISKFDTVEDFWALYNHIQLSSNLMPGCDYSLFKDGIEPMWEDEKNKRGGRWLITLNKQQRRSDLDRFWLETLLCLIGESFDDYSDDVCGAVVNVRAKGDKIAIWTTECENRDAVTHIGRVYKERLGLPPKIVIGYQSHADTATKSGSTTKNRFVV
Target sequence (Q04637 whole entry, looked up, the tested form may be a part): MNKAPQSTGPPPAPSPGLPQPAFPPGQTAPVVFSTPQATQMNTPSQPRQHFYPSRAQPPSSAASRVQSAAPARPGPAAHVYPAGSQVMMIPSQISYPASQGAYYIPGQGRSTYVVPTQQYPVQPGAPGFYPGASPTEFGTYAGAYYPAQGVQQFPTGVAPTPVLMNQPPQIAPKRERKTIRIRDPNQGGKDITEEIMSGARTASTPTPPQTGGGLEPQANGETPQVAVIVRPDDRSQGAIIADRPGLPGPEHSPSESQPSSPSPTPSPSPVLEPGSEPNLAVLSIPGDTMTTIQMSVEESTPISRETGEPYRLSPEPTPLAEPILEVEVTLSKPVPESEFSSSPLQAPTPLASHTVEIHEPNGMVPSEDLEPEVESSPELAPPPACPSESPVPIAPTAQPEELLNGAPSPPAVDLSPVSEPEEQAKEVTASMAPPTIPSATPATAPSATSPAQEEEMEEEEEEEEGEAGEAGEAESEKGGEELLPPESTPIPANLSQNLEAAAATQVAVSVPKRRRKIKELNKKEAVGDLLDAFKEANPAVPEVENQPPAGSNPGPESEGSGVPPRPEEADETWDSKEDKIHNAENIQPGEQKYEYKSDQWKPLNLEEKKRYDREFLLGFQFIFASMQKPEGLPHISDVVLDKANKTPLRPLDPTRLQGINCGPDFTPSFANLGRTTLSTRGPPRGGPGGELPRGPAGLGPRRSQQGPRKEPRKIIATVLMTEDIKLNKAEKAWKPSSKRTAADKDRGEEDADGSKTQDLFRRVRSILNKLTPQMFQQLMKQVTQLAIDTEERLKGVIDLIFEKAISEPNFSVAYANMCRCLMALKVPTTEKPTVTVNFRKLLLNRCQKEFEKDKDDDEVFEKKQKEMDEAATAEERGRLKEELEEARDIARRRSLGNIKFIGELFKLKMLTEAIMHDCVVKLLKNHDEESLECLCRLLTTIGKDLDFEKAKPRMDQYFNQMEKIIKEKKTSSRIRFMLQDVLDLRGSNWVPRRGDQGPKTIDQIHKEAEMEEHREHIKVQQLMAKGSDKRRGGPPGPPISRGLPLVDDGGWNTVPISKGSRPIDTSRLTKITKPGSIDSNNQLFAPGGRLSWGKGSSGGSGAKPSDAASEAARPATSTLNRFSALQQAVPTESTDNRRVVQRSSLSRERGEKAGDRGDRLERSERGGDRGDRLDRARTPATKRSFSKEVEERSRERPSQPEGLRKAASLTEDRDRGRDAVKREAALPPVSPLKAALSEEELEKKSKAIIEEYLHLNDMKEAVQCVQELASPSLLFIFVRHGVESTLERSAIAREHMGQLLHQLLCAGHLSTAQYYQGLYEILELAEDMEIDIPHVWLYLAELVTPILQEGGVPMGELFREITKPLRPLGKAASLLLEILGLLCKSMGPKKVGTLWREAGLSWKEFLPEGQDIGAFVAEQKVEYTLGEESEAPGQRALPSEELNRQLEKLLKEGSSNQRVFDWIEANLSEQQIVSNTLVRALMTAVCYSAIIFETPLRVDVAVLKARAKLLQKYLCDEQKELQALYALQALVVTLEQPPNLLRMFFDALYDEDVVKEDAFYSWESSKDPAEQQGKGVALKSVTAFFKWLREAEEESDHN
The depositor's hits bear a star; nt = no result shown; [ ] = remark or other dose.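 Rule for the calls, unless noted: active = inhibition above about 30% (limit read from the data); inactive = the rest.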

SMILES | 14-3-3 Bad PPI | Mcl1 Noxa PPI | Bim-Mcl-1 | NCF1 inh | Mcl1 Bid PPI | eIF4E-4G inh
CC1(C)C2CCC(C2)C1(C)NC(=O)CN1CCOCC1 (stereo not given) | 74* | 23 | 0 | 3 | 32 | -3
O=C(Cc1ccc([N+](=O)[O-])cc1)N1N=C(C2CC2)CC1(O)C(F)(F)F (stereo not given) | 91* | 8 | 0 | -5 | -1 | 1
COc1cccc2cc(C(=O)Oc3ccc(NC(C)=O)cc3)c(=O)oc12 | 14 | -1 | 2 | 4 | 94* | 0
COc1cc(/C=C/c2nc3ccccc3s2)cc(OC)c1O | -3 | 55* | 0 | -154 | -7 | -2
CC1CCN(CCCn2c(SCC(=O)Nc3ccccc3Cl)nc3ccccc3c2=O)CC1 | 4 | 19 | -2 | -3 | -11 | 3
CCN1CCC(=NNC(=O)c2ccco2)CC1 | 9 | 19 | 0 | 6 | -15 | 8
O=S(=O)(Nc1ccc2nc(-c3ccc(Br)o3)[nH]c2c1)c1ccccc1 | -7 | 52* | -1 | -20 | -30 | 11
CC(C)NC(=O)C1CCCN(S(=O)(=O)c2ccc(-n3cnnn3)cc2)C1 (stereo not given) | -7 | -12 | -2 | -3 | 98* | -2
Cc1ccc(S(=O)(=O)NCc2ccc(C(=O)NCCN(Cc3ccccc3)C(C)C)cc2)cc1 | -12 | 11 | 0 | -2 | -9 | 1
CC(=O)c1ccc(N2Cc3ccccc3C2=NC(=O)c2cccs2)cc1 | 27 | 14 | -2 | 38* | 27 | 13
Oc1cccc(/C=N/NC(=S)Nc2cccnc2)c1O | -7 | 66* | -7 | -8 | -89 | 5
O=C1c2cccc(O)c2C(=O)c2c(O)cccc21 | -8 | 9 | -1 | -21 | 8 | -1
CCN(CC)CCN(Cc1cc2ccc(C)cc2[nH]c1=O)C(=O)Nc1ccc(Cl)cc1 | -6 | 7 | 0 | -20 | -2 | 5
O=C(Nc1ccc(O)c(-c2nc3ccccc3s2)c1)c1cc(=O)c2ccccc2o1 | 76* | 51* | -7 | -54 | 52* | 12
COc1ccc(C(=O)Nc2ccc3c(c2)C(=O)c2ccccc2C3=O)cc1OC | 69 | 68* | 0 | -13 | 85* | 18
Cc1cccc(C(=O)NC(=S)NNC(=O)c2ccc(Cl)cc2)c1 | -3 | 88* | 1 | -9 | -91 | 12
COc1ccc2ccccc2c1CN1CCN(Cc2ccccc2)CC1 | 91* | 17 | -5 | -9 | 11 | -1
CCCn1c(=O)c(C(=O)NNS(=O)(=O)c2ccc(Cl)cc2)c(O)c2ccccc21 | -18 | -21 | -5 | -10 | -22 | 0
Cc1cccc(C)c1-n1cccc1/C=C1\SC(=S)N(c2cccc(C(=O)O)c2)C1=O | 45 | 51* | 16 | -42 | 52* | 23
COc1ccc(C2=CC3=C(Br)C(=O)C(C)(OC(=O)c4ccc(Cl)nc4)C(=O)C3=CO2)cc1 (stereo not given) | 15 | 53* | nt | -6 | -10 | 10
CC1CCN(CCC(=O)Nc2ccc3c(c2)OCCO3)CC1 | 5 | 16 | -3 | -15 | 0 | 0
CCOC(=O)c1c(C)oc2c1C(=O)c1ccccc1C2=O | 3 | 20 | 0 | -7 | -19 | -1
COc1cc(OC)c(OC)cc1/C=C/C(=O)c1ccc(NS(=O)(=O)c2ccc(C)cc2)cc1 | -27 | 11 | 0 | -89 | -26 | 13
O=C(/C=C/c1cccc(OCc2ccccc2)c1)c1cccnc1 | 53 | 30 | -4 | 1 | 55* | 12
CC1CCCCN1CC(=O)Nc1ccc(N2CCCCCC2)cc1 (stereo not given) | 51 | 58* | -7 | 17 | 36 | 15
SMILES | 14-3-3 Bad PPI | Mcl1 Noxa PPI | Bim-Mcl-1 | NCF1 inh | Mcl1 Bid PPI | eIF4E-4G inh
O=C(CCN1CCCCC1)c1ccccc1 | -8 | 26 | -4 | 15 | -34 | 0
COc1cc(/C=C2\C(=O)NN(c3ccccc3)C2=O)cc([N+](=O)[O-])c1O | 24 | 51* | 1 | -14 | -14 | -2
C#CCOCCOCCOCCNc1nc(N2CCN(C(=O)[C@H]([C@@H](C)CC)n3cc([C@@H](N)CO)nn3)CC2)nc(N2CCN(C(=O)[C@H]([C@@H](C)CC)n3cc([C@@H](N)CC(C)C)nn3)CC2)n1 | 44 | 23 | -2 | 4 | 56* | 7
CC(C(=O)c1ccccc1)n1c(N2CCOCC2)nc2c1c(=O)n(C)c(=O)n2C (stereo not given) | -2 | 6 | -3 | 55* | -5 | 0
Cc1nccn1CC(O)COc1ccccc1 (stereo not given) | -13 | 4 | 1 | 2 | 2 | -6
CCN(CC)CCn1c(NCc2ccccn2)nc2ccccc21 | 77* | 34 | -6 | -11 | 85* | -5
CCN1C(=O)/C(=C\c2cn(-c3ccccc3)nc2-c2cccnc2)SC1=S | 78* | 4 | 0 | 5 | 56* | 15
CCn1c(=O)c(C(C)=O)c(O)c2ccccc21 | -8 | 19 | 0 | -7 | -9 | 5
COC(=O)c1ccccc1NC(=O)COC(=O)C1CCCCC1 | 3 | 2 | nt | -16 | -18 | -10
COc1ccc2c(c1)C(=NNC(=O)c1ccccn1)c1cc(OC)ccc1-2 | 51 | 38 | -5 | 49* | 41 | 0
COc1cccc(F)c1C(C[N+](=O)[O-])c1c(N)n(C)c(=O)n(C)c1=O (stereo not given) | 3 | -11 | nt | -10 | -16 | 2
Cc1nc(NC(=O)c2ccccc2)sc1-c1csc(Nc2ccc(Cl)cc2Cl)n1 | 76*[fluorescence artefact?] | 36 | -1 | -22 | -25 | -20
COc1ccc(C(=O)Oc2ccc(/C=N/NC(=O)c3ccccc3OC)cc2[N+](=O)[O-])cc1 | 0 | 37 | -2 | -26 | 31 | -4
COC(=O)CSc1nc(N2CCOCC2)c2c(c1C#N)CCCC2 | 9 | 18 | nt | -9 | -19 | 3
Cc1cc(/C=C2\SC(=S)NC2=O)c(C)n1-c1ccccc1 | -1 | 42 | nt | -81 | -49 | -1
O=C1N=c2ccccc2=C1c1sc(=S)n(-c2ccc(O)cc2)c1O | 21 | 70* | nt | -1 | 21 | -1
O=C(NCCCN1CCOCC1)c1ccc(CSc2ccc(Cl)cc2)cc1 | -6 | 6 | 2 | -6 | 1 | -4
CCOc1ccc(OCC)c(N=c2oc3c(C)ncc(CO)c3cc2C(N)=O)c1 | 0 | 24 | -6 | -4 | -24 | 0
CC1(C)N([O-])c2cc([N+](=O)[O-])ccc2[N+]1=O | 6 | 85* | nt | 12 | -65 | 6
O=C(CNC(=O)c1ccc2ccccc2c1)OCC(=O)N1CCN(S(=O)(=O)c2ccc3ccccc3c2)CC1 | -11 | 2 | -1 | -9 | 2 | 6
CCN(Cc1ccccc1)c1ccc(/C=N/N2CCOCC2)cc1 | -22 | 64* | -1 | -2 | -46 | 4
COc1ccc(C(=O)C2CCCN(C(=O)c3ccoc3C)C2)cc1F (stereo not given) | 8 | -3 | nt | -47 | -14 | 4
CCN1CCc2c(sc(NC(=S)NC(=O)c3ccccc3)c2C#N)C1 | 79* | 29 | 2 | -40 | 17 | -1
